Data from PubChem BioAssay AID1159580 (chemical genetic matrix, 2015).
The whole screen tested about 5,500 compounds, of which about 2,000 (36%) were called active. Inconclusive results (about 18%) are left out. Cut-off read from the data, not from the text of the source: active = normalized growth mostly below about 0.91 (no sharp cut-off); inconclusive = no clear call, values can overlap the other calls; inactive = mostly above about 0.92. This is one part of the list.

Assay: chemical genetic growth profiling, strain panel (AID 1159580);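 note: tested at 20 µM; growth read once vehicle control cultures reached saturation at 30 °C; 1 = growth at the plate median or of vehicle wells; lower values mean less growth of the strain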
Conditions: growth OD

Measured: normalized growth

CN(C)CC[C@H](c1ccc(Cl)cc1)c1ccccn1
inactive: S. cerevisiae deletion strains, locus YJR075W, strain HOC1, stronger effect = lower value 0.994 | S. cerevisiae deletion strains, locus YKL009W, strain mrt4, stronger effect = lower value 1.01 | S. cerevisiae deletion strains, locus YKL068W, stronger effect = lower value 0.997 | S. cerevisiae deletion strains, locus YKL085W, strain MDH1 (second series), stronger effect = lower value 0.995 | S. cerevisiae deletion strains, locus YKL085W, strain MDH1, stronger effect = lower value 0.995 | S. cerevisiae deletion strains, locus YKL160W, strain elf1, stronger effect = lower value 0.994 | S. cerevisiae deletion strains, locus YKL190W, strain CNB1, stronger effect = lower value 1 | S. cerevisiae deletion strains, locus YKR001C, strain vps1, stronger effect = lower value 0.989 | S. cerevisiae deletion strains, locus YKR026C, strain gcn3, stronger effect = lower value 1 | S. cerevisiae deletion strains, locus YKR091W, strain srl3, stronger effect = lower value 1.01 | S. cerevisiae deletion strains, locus YLL001W, strain dnm1, stronger effect = lower value 0.991 | S. cerevisiae deletion strains, locus YLL026W, stronger effect = lower value 0.997 | S. cerevisiae deletion strains, locus YLL041C, strain sdh2, stronger effect = lower value 0.992 | S. cerevisiae deletion strains, locus YLR027C, strain aat2, stronger effect = lower value 1 | S. cerevisiae deletion strains, locus YLR039C, strain RIC1, stronger effect = lower value 1.04 | S. cerevisiae deletion strains, locus YLR058C, strain SHM2, stronger effect = lower value 1 | S. cerevisiae deletion strains, locus YLR102C, strain apc9, stronger effect = lower value 0.989 | S. cerevisiae deletion strains, locus YLR113W, strain HOG1, stronger effect = lower value 1.02 | S. cerevisiae deletion strains, locus YLR221C, strain rsa3, stronger effect = lower value 1.01 | S. cerevisiae deletion strains, locus YLR258W, strain gsy2, stronger effect = lower value 0.993 | S. cerevisiae deletion strains, locus YLR262C, strain YPT6 (second series), stronger effect = lower value 1.01 | S. cerevisiae deletion strains, locus YLR262C, strain YPT6, stronger effect = lower value 1 | S. cerevisiae deletion strains, locus YLR268W, strain sec22, stronger effect = lower value 0.965 | S. cerevisiae deletion strains, locus YLR320W, strain mms22, stronger effect = lower value 0.997 | S. cerevisiae deletion strains, locus YLR330W, strain CHS5, stronger effect = lower value 1.01 | S. cerevisiae deletion strains, locus YLR342W, strain FKS1 (second series), stronger effect = lower value 1.02 | S. cerevisiae deletion strains, locus YLR342W, strain FKS1, stronger effect = lower value 1 | S. cerevisiae deletion strains, locus YLR357W, strain rsc2, stronger effect = lower value 0.959 | S. cerevisiae deletion strains, locus YLR370C, strain arc18, stronger effect = lower value 1 | S. cerevisiae deletion strains, locus YLR371W, strain rom2, stronger effect = lower value 0.991 | S. cerevisiae deletion strains, locus YLR384C, strain iki3, stronger effect = lower value 0.996 | S. cerevisiae deletion strains, locus YLR418C, strain cdc73, stronger effect = lower value 0.994 | S. cerevisiae deletion strains, locus YML016C, strain PPZ1, stronger effect = lower value 1 | S. cerevisiae deletion strains, locus YML032C, strain rad52, stronger effect = lower value 0.966 | S. cerevisiae deletion strains, locus YML120C, strain ndi1, stronger effect = lower value 1.01 | S. cerevisiae deletion strains, locus YML124C, strain tub3, stronger effect = lower value 0.994 | S. cerevisiae deletion strains, locus YMR058W, strain fet3, stronger effect = lower value 1 | S. cerevisiae deletion strains, locus YMR078C, strain ctf18, stronger effect = lower value 0.993 | S. cerevisiae deletion strains, locus YMR125W, strain sto1, stronger effect = lower value 0.997 | S. cerevisiae deletion strains, locus YMR129W, stronger effect = lower value 1 | S. cerevisiae deletion strains, locus YMR205C, strain PFK2, stronger effect = lower value 1.02 | S. cerevisiae deletion strains, locus YMR223W, strain ubp8, stronger effect = lower value 1.01 | S. cerevisiae deletion strains, locus YMR231W, strain pep5, stronger effect = lower value 0.993 | S. cerevisiae deletion strains, locus YMR263W, strain SAP30, stronger effect = lower value 1.02 | S. cerevisiae deletion strains, locus YMR307W, strain GAS1, stronger effect = lower value 0.99 | S. cerevisiae deletion strains, locus YNL067W, strain RPL9B, stronger effect = lower value 0.999 | S. cerevisiae deletion strains, locus YNL071W, strain lat1, stronger effect = lower value 0.998 | S. cerevisiae deletion strains, locus YNL128W, strain TEP1, stronger effect = lower value 1.01 | S. cerevisiae deletion strains, locus YNL153C, strain GIM3, stronger effect = lower value 0.992 | S. cerevisiae deletion strains, locus YNL183C, strain NPR1, stronger effect = lower value 0.956 | S. cerevisiae deletion strains, locus YNL209W, strain ssb2, stronger effect = lower value 1 | S. cerevisiae deletion strains, locus YNL233W, strain BNI4, stronger effect = lower value 1.01 | S. cerevisiae deletion strains, locus YNL248C, strain rpa49, stronger effect = lower value 0.945 | S. cerevisiae deletion strains, locus YNL250W, strain rad50, stronger effect = lower value 0.977 | S. cerevisiae deletion strains, locus YNL271C, strain bni1, stronger effect = lower value 0.988 | S. cerevisiae deletion strains, locus YNL298W, strain CLA4, stronger effect = lower value 0.996 | S. cerevisiae deletion strains, locus YNL307C, strain MCK1, stronger effect = lower value 1 | S. cerevisiae deletion strains, locus YNL322C, strain KRE1 (second series), stronger effect = lower value 1.02 | S. cerevisiae deletion strains, locus YNL322C, strain KRE1, stronger effect = lower value 1 | S. cerevisiae deletion strains, locus YNR049C, strain mso1, stronger effect = lower value 0.996 | S. cerevisiae deletion strains, locus YNR052C, strain pop2, stronger effect = lower value 0.989 | S. cerevisiae deletion strains, locus YOL006C, strain TOP1, stronger effect = lower value 1 | S. cerevisiae deletion strains, locus YOL012C, strain htz1 0.629 | S. cerevisiae deletion strains, locus YOL147C, strain pex11, stronger effect = lower value 0.991 | S. cerevisiae deletion strains, locus YOR001W, strain rrp6, stronger effect = lower value 0.987 | S. cerevisiae deletion strains, locus YOR061W, strain CKA2, stronger effect = lower value 1.01 | S. cerevisiae deletion strains, locus YOR069W, strain VPS5, stronger effect = lower value 1 | S. cerevisiae deletion strains, locus YOR070C, strain gyp1, stronger effect = lower value 0.997 | S. cerevisiae deletion strains, locus YOR080W, strain dia2, stronger effect = lower value 0.997 | S. cerevisiae deletion strains, locus YOR083W, strain WHI5, stronger effect = lower value 0.997 | S. cerevisiae deletion strains, locus YOR106W, strain vam3, stronger effect = lower value 1.01 | S. cerevisiae deletion strains, locus YOR136W, strain idh2, stronger effect = lower value 0.992 | S. cerevisiae deletion strains, locus YOR144C, strain elg1, stronger effect = lower value 0.988 | S. cerevisiae deletion strains, locus YOR184W, strain ser1, stronger effect = lower value 1.02 | S. cerevisiae deletion strains, locus YOR231W, strain MKK1, stronger effect = lower value 0.998 | S. cerevisiae deletion strains, locus YOR265W, strain rbl2, stronger effect = lower value 1 | S. cerevisiae deletion strains, locus YOR270C, strain vph1, stronger effect = lower value 1.01 | S. cerevisiae deletion strains, locus YOR290C, strain snf2, stronger effect = lower value 0.998 | S. cerevisiae deletion strains, locus YOR316C, strain cot1, stronger effect = lower value 0.995 | S. cerevisiae deletion strains, locus YPL051W, strain arl3, stronger effect = lower value 1.01 | S. cerevisiae deletion strains, locus YPL055C, strain LGE1, stronger effect = lower value 1.02 | S. cerevisiae deletion strains, locus YPL078C, strain atp4, stronger effect = lower value 0.989 | S. cerevisiae deletion strains, locus YPL106C, strain sse1, stronger effect = lower value 1.01 | S. cerevisiae deletion strains, locus YPL240C, strain hsp82, stronger effect = lower value 0.997 | S. cerevisiae deletion strains, locus YPL241C, strain CIN2, stronger effect = lower value 1 | S. cerevisiae deletion strains, locus YPL256C, strain CLN2, stronger effect = lower value 0.985 | S. cerevisiae deletion strains, locus YPR119W, strain clb2, stronger effect = lower value 0.989 | S. cerevisiae deletion strains, locus YPR141C, strain kar3, stronger effect = lower value 0.98 | S. cerevisiae deletion strains, locus YPR163C, strain tif3, stronger effect = lower value 0.992 | S. cerevisiae deletion strains, locus YPR167C, strain met16, stronger effect = lower value 0.994 | S. cerevisiae deletion strains, strain wtn01, stronger effect = lower value 0.995 | S. cerevisiae strains, strain wild type, stronger effect = lower value 1.01
